# Source: PubChem BioAssay (EPA / NIEHS)
# Values joined by “and” are separate entries in the source; they are usually repeats but may differ in a detail not shown here. Identical values can stand only once. Results filed as inconclusive are left out. Where a structure was tested more than once in an assay, its records may differ in their call. Active and inactive are the calls of the source. How the source made its calls, unless noted: active means hit-call score of the fitted dose curve at least 0.9, where 1 is the maximum; inconclusive means response in the unintended direction; inactive means score below 0.9.
# Legend:
# [1] = read-out: solute carrier (SLCO1B1), SLCO1B1 (gene 10599); assay: LTEA_HepaRG_SLCO1B1: Life Technologies and Expression Analysis (LTEA) Assay for solute carrier (SLCO1B1) using HepaRG (AID 2283530; active means hit-call score of the fitted dose curve at least 0.9, where 1 is the maximum; inactive means score below 0.9); settings: mRNA level, 48 h; actives raise or lower the signal
# How it was run: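 Gain or loss of SLCO1B1 mRNA is fitted against the 0.5% DMSO vehicle in human HepaRG liver cells treated 48 h at up to 100 uM in half-log steps. Expression comes from qRT-PCR normalized to endogenous controls.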
# [2] = read-out: sulfotransferase 2A1 (SULT2A1), SULT2A1 (gene 6822); assay: LTEA_HepaRG_SULT2A1: Life Technologies and Expression Analysis (LTEA) Assay for sulfotransferase 2A1 (SULT2A1) using HepaRG (AID 2283531; active means hit-call score of the fitted dose curve at least 0.9, where 1 is the maximum; inactive means score below 0.9); settings: mRNA level, 48 h; actives raise or lower the signal
# How it was run: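 Cells were plated and cultured 48 h, switched to serum-free induction medium, then dosed in duplicate for 48 h (8 concentrations, max 100 uM). RNA was isolated and SULT2A1 expression measured by qRT-PCR; gain or loss of signal fitted relative to DMSO.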
# [3] = read-out: Transforming Growth Factor (TGFA), TGFA (gene 7039); assay: LTEA_HepaRG_TGFA: Life Technologies and Expression Analysis (LTEA) Assay for Transforming Growth Factor (TGFA) using HepaRG (AID 2283532; active means hit-call score of the fitted dose curve at least 0.9, where 1 is the maximum; inactive means score below 0.9); settings: mRNA level, 48 h; actives raise or lower the signal
# How it was run: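 Gene expression of TGFA was quantified by qRT-PCR after human HepaRG cells were treated for 48 h with test chemicals (eight concentrations, highest 100 uM, 0.5% DMSO). Activity in either direction was fitted relative to DMSO.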
# [4] = read-out: Transforming Growth Factor (TGFB1), TGFB1 (gene 7040); assay: LTEA_HepaRG_TGFB1: Life Technologies and Expression Analysis (LTEA) Assay for Transforming Growth Factor (TGFB1) Transporter using HepaRG (AID 2283533; active means hit-call score of the fitted dose curve at least 0.9, where 1 is the maximum; inactive means score below 0.9); settings: mRNA level, 48 h; actives raise or lower the signal
# How it was run: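 Expression change of TGFB1 in human HepaRG cells is measured after a 48 h chemical exposure, up to 100 uM in 0.5% DMSO vehicle. Curves are fitted in both directions relative to the DMSO baseline.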
# TIMP1, TIMP1 (gene 7076) = assay: LTEA_HepaRG_TIMP1: Life Technologies and Expression Analysis (LTEA) Assay for TIMP1 using HepaRG (AID 2283534; active means hit-call score of the fitted dose curve at least 0.9, where 1 is the maximum; inactive means score below 0.9;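 further: TaqMan qRT-PCR signal normalized to ACTB GAPDH and POLR2A housekeeping genes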); settings: mRNA level, 48 h; actives raise or lower the signal
# How it was run: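 We dosed human liver HepaRG cultures for 48 hours with up to 100 uM test chemical and measured TIMP1 expression by qRT-PCR. Activity in either direction is fitted relative to the 0.5% DMSO vehicle.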
# [5] = read-out: Tumor necrosis factor receptor 1 (TNFRSF1A), TNFRSF1A (gene 7132); assay: LTEA_HepaRG_TNFRSF1A: Life Technologies and Expression Analysis (LTEA) Assay for Tumor necrosis factor receptor 1 (TNFRSF1A) using HepaRG (AID 2283535; active means hit-call score of the fitted dose curve at least 0.9, where 1 is the maximum; inactive means score below 0.9); settings: mRNA level, 48 h; actives raise or lower the signal
# How it was run: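 Expression of TNFRSF1A in human HepaRG liver cells was measured by qRT-PCR 48 h after chemical dosing (maximum 100 uM). Bidirectional curve fitting used 0.5% DMSO as baseline.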
# [6] = read-out: Thyroid Hormone Responsive (THRSP), THRSP (gene 7069); assay: LTEA_HepaRG_THRSP: Life Technologies and Expression Analysis (LTEA) Assay for Thyroid Hormone Responsive (THRSP) using HepaRG (AID 2283536; active means hit-call score of the fitted dose curve at least 0.9, where 1 is the maximum; inactive means score below 0.9); settings: mRNA level, 48 h; actives raise or lower the signal
# How it was run: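 Cell model: human HepaRG, approx. 100,000 cells/well, 0.5% DMSO vehicle. Exposure lasts 48 h; phenobarbital 1 mM serves as induction positive control. Gene expression is measured by qRT-PCR against three endogenous control genes.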
# [7] = read-out: Cellular tumor antigen p53 (Homo sapiens) (UniProt P04637); assay: LTEA_HepaRG_TP53: Life Technologies and Expression Analysis (LTEA) Assay for Tumor Protein P53 (TP53) using HepaRG (AID 2283537; active means hit-call score of the fitted dose curve at least 0.9, where 1 is the maximum; inactive means score below 0.9); settings: mRNA level, 48 h; actives raise or lower the signal
# How it was run: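 TP53 transcript measured by qRT-PCR, normalized to three housekeeping genes, after 48 h treatment of human HepaRG cultures with chemicals from 100 uM downward in half-log steps (0.5% DMSO vehicle, serum-free induction medium). Up- or down-regulation fitted against DMSO.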
# [8] = read-out: UDP glucuronosyltransferase (UGT1A1), UGT1A1 (gene 54658); assay: LTEA_HepaRG_UGT1A1: Life Technologies and Expression Analysis (LTEA) Assay for UDP glucuronosyltransferase (UGT1A1) using HepaRG (AID 2283538; active means hit-call score of the fitted dose curve at least 0.9, where 1 is the maximum; inactive means score below 0.9); settings: mRNA level, 48 h; actives raise or lower the signal
# How it was run: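 mRNA induction or loss of UGT1A1, by TaqMan qRT-PCR, in duplicate HepaRG wells after 48 h exposure to half-log dilutions topping at 100 uM; DMSO (0.5%) served as baseline.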
# [9] = read-out: UDP glucuronosyltransferase (UGT1A6), UGT1A6 (gene 54578); assay: LTEA_HepaRG_UGT1A6: Life Technologies and Expression Analysis (LTEA) Assay for UDP glucuronosyltransferase (UGT1A6) using HepaRG (AID 2283539; active means hit-call score of the fitted dose curve at least 0.9, where 1 is the maximum; inactive means score below 0.9); settings: mRNA level, 48 h; actives raise or lower the signal
# How it was run: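 Endpoint is UGT1A6 transcript induction or loss in a human liver cell line, quantified by TaqMan qRT-PCR 48 h after dosing. Concentrations ran from 100 uM downward in half-log steps in 0.5% DMSO; activity was fitted in both directions versus vehicle.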
# [10] = read-out: X-box binding protein 1 (XBP1), XBP1 (gene 7494); assay: LTEA_HepaRG_XBP1: Life Technologies and Expression Analysis (LTEA) Assay for X-box binding protein 1 (XBP1) using HepaRG (AID 2283540; active means hit-call score of the fitted dose curve at least 0.9, where 1 is the maximum; inactive means score below 0.9); settings: mRNA level, 48 h; actives raise or lower the signal
# How it was run: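 Human HepaRG monolayers receive test chemical for 48 h across an eight-point half-log series starting at 100 uM. XBP1 mRNA gain or loss is scored against DMSO by qRT-PCR.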
# [11] = LTEA_HepaRG_LDH_cytotoxicity: Cytotoxicity Assessment in the Life Technologies and Expression Analysis (LTEA) Assay (AID 2283563)
# How it was run: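 Human HepaRG hepatic cells are treated with test chemicals for 48 h at up to 100 uM in 0.5% DMSO. Cytotoxicity is scored from medium LDH against the vehicle control.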
# [12] = TOX21_p53_BLA_p2_viability: Viability Assessment in the Tox21 HCT-116 p53 Agonism Beta-lactamase Assay, Phase 2 (AID 2283591);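 further: compound exposure lasted 16 h at 37 °C; actives lower the ATP signal meaning cytotoxicity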
# How it was run: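 HCT-116 p53-bla cells (4000/well) rested 5 h at 37C, then received compounds in DMSO (217-fold dilution) for 16 h at 37C, 5% CO2. After the CCF4 read, CellTiter-Glo was added; ATP luminescence was read after 30 min at room temperature.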
# [13] = molecular target: Cellular tumor antigen p53 (Homo sapiens) (UniProt P04637); assay: TOX21_p53_BLA_p2_ratio: Tox21 HCT-116 p53 Agonism Beta-lactamase Assay, Ratio, Phase 2 (AID 2283592)
# Cellular tumor antigen p53 (Homo sapiens), sequence (P04637 whole entry, looked up): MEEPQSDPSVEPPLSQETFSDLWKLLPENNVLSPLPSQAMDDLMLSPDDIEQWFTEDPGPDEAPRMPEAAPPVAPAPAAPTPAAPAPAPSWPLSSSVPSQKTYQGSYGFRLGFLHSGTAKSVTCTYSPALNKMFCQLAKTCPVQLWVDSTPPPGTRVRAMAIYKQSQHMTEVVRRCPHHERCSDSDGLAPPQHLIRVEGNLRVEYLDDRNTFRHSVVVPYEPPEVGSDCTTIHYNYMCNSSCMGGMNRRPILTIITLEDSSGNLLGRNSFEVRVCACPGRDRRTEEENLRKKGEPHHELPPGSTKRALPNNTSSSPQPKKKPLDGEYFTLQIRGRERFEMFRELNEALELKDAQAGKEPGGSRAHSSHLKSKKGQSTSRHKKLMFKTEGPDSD
# How it was run: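 Cleaved-to-uncleaved substrate ratio (460 vs 530 nm) measured in HCT116 cells with an inducible beta-lactamase reporter linked to p53 activity. Compounds incubated 16 h at 37C before 2 h room-temperature CCF4-AM loading.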
# [14] = TOX21_p53_BLA_p3_viability: Viability Assessment in the Tox21 HCT-116 p53 Agonism Beta-lactamase Assay, Phase 3 (AID 2283593);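 further: cells exposed to compound for 16 h before reading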
# How it was run: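 HCT-116 cells (4000/well) rested 5 h at 37C, then got DMSO compounds by pin tool (217-fold dilution) for 16 h at 37C, 5% CO2. After the bla read, CellTiter-Glo was added and luminescence read at 30 min, room temperature.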
# [15] = molecular target: Cellular tumor antigen p53 (Homo sapiens) (UniProt P04637); assay: TOX21_p53_BLA_p3_ratio: Tox21 HCT-116 p53 Agonism Beta-lactamase Assay, Ratio, Phase 3 (AID 2283596)
# How it was run: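 Cells were seeded at 4000/well, rested 5 h at 37C, then dosed with DMSO compound solutions (217-fold dilution) for 16 h. CCF4-AM substrate was loaded for 2 h at room temperature, and the 460/530 nm emission ratio was fitted for gain of signal versus DMSO.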
# [16] = TOX21_p53_BLA_p4_viability: Viability Assessment in the Tox21 HCT-116 p53 Agonism Beta-lactamase Assay, Phase 4 (AID 2283597);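 further: hits lower the luminescence signal meaning cytotoxicity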
# How it was run: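 Viability is taken as cellular ATP: after 16 h compound exposure of HCT116 cells and a 2 h room-temperature CCF4-AM substrate step, CellTiter-Glo reagent is added and luminescence is measured 30 min later.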
# [17] = molecular target: Cellular tumor antigen p53 (Homo sapiens) (UniProt P04637); assay: TOX21_p53_BLA_p5_ratio: Tox21 HCT-116 p53 Agonism Beta-lactamase Assay, Ratio, Phase 5 (AID 2283599)
# How it was run: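 HCT-116 cells carrying a p53-inducible beta-lactamase reporter were seeded at 4000 cells/well and dosed after 5 h with compound in DMSO (217-fold dilution). After 16 h at 37C, CCF4-AM substrate was added for 2 h, and the 460/530 nm emission ratio was scored as gain-of-signal versus DMSO.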
# [18] = TOX21_p53_BLA_p5_viability: Viability Assessment in the Tox21 HCT-116 p53 Agonism Beta-lactamase Assay, Phase 5 (AID 2283600)
# How it was run: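 Viability is taken from cellular ATP content, measured by luciferase luminescence in the same wells after the beta-lactamase ratio read. Cells are seeded at 4000 per well and exposed to DMSO-dissolved compounds, diluted 217-fold, for 16 h.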
# [19] = ATG_XTT_Cytotoxicity: Cytotoxicity Assessment in the Attagene TRANS-FACTORIAL HepG2 Assay (AID 2283584);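 on AC50: XTT signal for cell number as viability in transfected HepG2 cells; cells exposed to compound for 24 h before reading; active means loss of viability signal versus DMSO baseline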
# How it was run: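 Transfect HepG2 with GAL4-UAS reporter units, dose compound, incubate 24 h, then measure viable cell number by XTT. Fit concentration response against DMSO baseline.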
smiles,measurement,setting,value
CS(=O)(=O)OCCCCOS(C)(=O)=O,outcome,[1],inactive
same,outcome,[2],inactive
same,outcome,[3],inactive
same,outcome,[4],inactive
same,outcome,"TIMP1, TIMP1 (gene 7076)",inactive
same,outcome,[5],inactive
same,outcome,[6],inactive
same,outcome,[7],inactive
same,outcome,[8],inactive
same,outcome,[9],inactive
same,outcome,[10],inactive
same,outcome,[11],inactive
same,outcome,[12],inactive
same,outcome,[13],inactive
same,AC50,[14],0.0231 nM (active)
same,outcome,[14],inactive
same,outcome,[15],inactive
same,outcome,[16],inactive
same,outcome,[17],inactive
same,outcome,[18],inactive
COc1cc([C@@H]2c3cc4c(cc3[C@@H](O[C@@H]3O[C@@H]5CO[C@@H](C)O[C@H]5[C@H](O)[C@H]3O)[C@H]3COC(=O)[C@H]23)OCO4)cc(OC)c1O,outcome,[19],inactive
same,outcome,[12],inactive
same,AC50,[13],1.36 µM (active) and 3.57 µM (active)
same,outcome,[14],inactive
same,AC50,[15],852 nM (active) and 3.18 µM (active)
same,outcome,[16],inactive
same,AC50,[17],2.56 µM (active) and 4.83 µM (active)
same,outcome,[18],inactive
CC1CC(O)CC(C)(C)C1 (configuration not stated),outcome,[19],inactive
same,outcome,[12],inactive
same,outcome,[13],inactive
same,outcome,[14],inactive
same,outcome,[15],inactive
same,outcome,[16],inactive
same,outcome,[17],inactive
same,outcome,[18],inactive
Clc1ccc(C(c2ccccc2Cl)C(Cl)Cl)cc1 (configuration not stated),AC50,[19],148 µM (active)
same,outcome,[19],inactive
same,AC50,[12],46.1 µM (active) and 30.1 µM (active)
same,AC50,[13],83.3 µM (active) and 39.1 µM (active)
same,AC50,[14],67.7 µM (active) and 31.2 µM (active)
same,AC50,[16],64.3 µM (active) and 25.8 µM (active)
same,AC50,[17],83.4 µM (active) and 42.3 µM (active)
same,AC50,[18],72.7 µM (active) and 35.9 µM (active)
CCCCCCC(=O)c1ccccc1,outcome,[19],inactive
O=C(O)c1ccc(O)cc1,outcome,[19],inactive
same,outcome,[12],inactive
same,outcome,[13],inactive
same,outcome,[14],inactive
same,outcome,[15],inactive
same,outcome,[16],inactive
same,outcome,[17],inactive
